# Experimental data taken from PubChem BioAssay AID492949 (National Center for Advancing Translational Sciences (NCATS), 2010).
# Records with an inconclusive call do not appear. Activity calls are given as the source filed them. The call rests on the fitted dose curve; in most records, active means well fitted activation curve with a large enough effect; inconclusive means small, poorly fitted or top-dose-only effect; inactive means no such curve, though single readings can be large or run the other way.
# Target: Relaxin receptor 1 (Homo sapiens) (UniProt Q9HBX9)
# Sequence (Q9HBX9 whole entry, looked up): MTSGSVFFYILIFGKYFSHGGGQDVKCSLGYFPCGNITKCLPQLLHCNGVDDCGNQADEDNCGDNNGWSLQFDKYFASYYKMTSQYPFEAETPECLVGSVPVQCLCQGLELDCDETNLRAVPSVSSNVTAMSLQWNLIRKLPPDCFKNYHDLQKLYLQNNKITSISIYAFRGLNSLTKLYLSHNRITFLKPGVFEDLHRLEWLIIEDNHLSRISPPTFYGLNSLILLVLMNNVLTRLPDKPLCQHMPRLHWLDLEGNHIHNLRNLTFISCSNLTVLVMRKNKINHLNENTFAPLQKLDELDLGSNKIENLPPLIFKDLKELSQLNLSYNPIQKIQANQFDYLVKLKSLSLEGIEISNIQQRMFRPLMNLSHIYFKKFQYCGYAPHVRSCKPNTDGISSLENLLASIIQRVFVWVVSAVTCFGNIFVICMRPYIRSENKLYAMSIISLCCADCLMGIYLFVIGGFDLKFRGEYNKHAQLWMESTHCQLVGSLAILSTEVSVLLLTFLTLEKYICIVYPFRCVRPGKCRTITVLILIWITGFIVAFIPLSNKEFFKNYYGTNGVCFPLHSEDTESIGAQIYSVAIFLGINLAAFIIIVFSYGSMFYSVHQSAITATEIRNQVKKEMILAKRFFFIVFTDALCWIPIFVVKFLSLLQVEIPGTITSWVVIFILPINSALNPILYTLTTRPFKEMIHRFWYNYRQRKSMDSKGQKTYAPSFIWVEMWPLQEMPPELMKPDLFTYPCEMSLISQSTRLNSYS
# Assay: qHTS Assay for Agonists of the Relaxin Receptor RXFP1: THP1 Hit Validation; further: nearly all actives have a fitted effect of over 60% in size
# Settings: THP1-RXFP1 cells, cAMP TR-FRET, 30 min; series mostly up to 115 µM
# From the text: The relaxin hormone is involved in the variety of biological functions in normal tissues and diseases. The role of relaxin is well-established in female reproduction and parturition, mammary gland and endometrial development, maintenance of myometrial quiescence during pregnancy. Relaxin signaling through its G protein-coupled receptor (GPCR) RXFP1 results in ECM remodeling through regulation of collagen deposition, cell invasiveness, proliferation and overall tissue homeostasis. […] Recombinant human relaxin (rhRlx) is currently being tested in clinical trials as a protective agent in congestive heart failure, in treating severe preeclampsia, and as an anti-fibrotic agent in systemic sclerosis.
# Upon relaxin binding RXFP1 activation leads to the activation of adenylate cyclase (AC) via Gs. cAMP will activate PKA, which phosphorylates many signaling proteins. Thus, detection of cAMP increase is an easy and reliable indication of relaxin receptor activation. To screen for agonists of the relaxin receptor, a THP1 cell line stably transfected with RXFP1 was used. RXFP1 activation was assayed by changes in cAMP levels as detected with a time-resolved fluorescence energy transfer (TR-FRET) cAMP detection kit.
# NIH Chemical Genomics Center [NCGC]
# NIH Molecular Libraries Probe Production Centers Network [MLPCN]
# Assay Submitter (PI): Alexander Agoulnik
# NCGC Assay Protocol Summary:
# This is a cell-based assay for cAMP second messenger response to screen for agonists of the RXFP1 receptor. The assay was conducted in the presence of a PDE4 inhibitor (Ro 20174). The cells were lysed and the cAMP levels were measured with a TR-FRET cAMP kit. Presence of cAMP in the cell lysate disrupts binding between the cryptate-labeled anti-cAMP and d2-labeled cAMP pair, leading to a decrease in the TR-FRET signal. Data were normalized to the controls for basal activity (buffer only) and 100% activity (29 nM porcine relaxin). The EC50 values were determined from concentration-response data modeled with the standard Hill equation
# 1536-well assay protocol for the THP1 RXFP1 cAMP assay:
# (1) Add 3 ul THP1 RXFP1 cell culture. 2000 cells/well in DMEM/F12, 10% FBS, 1x Pen/Strep (dispensed offline with MultiDrop Combi).
# (3) Add 23 nl compounds in DMSO solution. Final concentration was 0.5 - 58 uM.
# (4) Incubate 30 min at 37C, 5% CO2.
# (5) Add 1 ul cAMP-d2 in lysis buffer (HTRF cAMP HiRange kit, CisBio).
# (6) Add 1 ul anti-cAMP antibody-cryptate in lysis buffer (HTRF cAMP HiRange kit, CisBio).
# (7) Incubate 30 min at room temperature.
# (6) Detect the assay plate in a ViewLux plate reader (PerkinElmer) with Ex=320 nm, Em1=615 nm and Em2=665 nm.
# Keywords: relaxin, RXFP1, RXFP2, G-protein coupled receptor, cAMP, agonist, high throughput screening, MLSMR, MLSCN, NIH Roadmap, qHTS and NCGC
# Potency means the concentration at half of the fitted maximal effect.
row,Compound,Potency
1,CC(=O)c1sc(NC(=O)C(C)C)nc1C,19.4 µM (active)
2,CC1(C)Cc2c(sc3c2c2ncnn2c2nnc(SCC(=O)NCc4ccco4)n32)CO1,5.49 µM (active)
3,COc1ccc(S(=O)(=O)Nc2ccccn2)c(C)c1C,inactive
4,O=C(Nc1ccccc1C(=O)N1CCNCC1)c1ccco1,inactive
5,CN(Cc1ccccc1)C(=O)c1ccccc1NC(=O)c1ccco1,inactive
6,CCOC(=O)c1sc(NC(=O)CCc2ccc(OC)cc2)nc1C,17.3 µM (active)
7,CCCN(CCC)S(=O)(=O)c1cc(CN2C(=O)c3cccnc3C2=O)ccc1OC,24.5 µM (active)
8,CCN(CC)S(=O)(=O)c1ccc(C)c(NC(=O)Cn2cnc3cc([N+](=O)[O-])ccc3c2=O)c1,12.3 µM (active)
9,Cn1c(N)c(C(=O)CSc2nnc(NC3CCCCC3)s2)c(=O)n(C)c1=O,inactive
10,COc1ccc(CN2C(=O)c3cccnc3C2=O)cc1S(=O)(=O)NC1CCCCC1,19.5 µM (active)
11,C[C@H](Cc1ccccc1)Nc1ncnc2c1ncn2[C@@H]1O[C@H](CO)[C@@H](O)[C@H]1O,inactive
12,CCOc1ccc2cc(C#N)c(SCC(=O)NC(C)CC)nc2c1 (stereo not given),6.9 µM (active)
13,Cc1cc(NC(=O)c2ccccc2F)nc2c1c(=O)oc1ccccc12,19.4 µM (active)
14,Cc1cccc(C(=O)Nc2ccccc2C(=O)NCc2ccco2)c1,inactive
15,O=C(Nc1ccccc1C(=O)NCCc1ccccc1)c1ccco1,inactive
16,Nc1cc2ccncc2c2ccccc12,inactive
17,O=S(=O)(c1cccc(-c2cn3cccnc3n2)c1)N1CCOCC1,13.8 µM (active)
18,CCN(CC)CCCN1C=C2C(=O)C(C)(OC(=O)C3CCCC3)C(=O)C=C2C=C1c1ccsc1 (stereo not given),inactive
19,S=c1nc[nH]c2c1[nH]c1ccccc12,7.74 µM (active)
20,O=C(Nc1ccccc1C(=O)NC1CCCCC1)c1ccco1,inactive

row,Compound,Potency
1,CCOC(=O)CNC(=O)CSc1ccc2nnc(-c3cccnc3)n2n1,inactive
2,CC(C)(C)C(=O)Nc1ccccc1C(=O)NCc1ccco1,inactive
3,Cc1cc(C)n2nc(C(=O)Nc3ccc4c(c3)OCCO4)nc2n1,8.68 µM (active)
4,O=c1c2ccccc2cnn1Cc1n[nH]c(=S)n1-c1ccc(F)c(Cl)c1,12.3 µM (active)
5,CCC(=O)Nc1ccc(NC(=O)CSc2nc3c(c(=O)n(C)c(=O)n3C)n2CC)cc1,43.6 µM (active)
6,CC1CCN(S(=O)(=O)c2ccc3nc(N4CCN(c5ccccc5)CC4)ccc3c2)CC1,15.4 µM (active)
7,COc1ccc(CC(=O)N/N=C/c2cccnc2)cc1OC,inactive
8,Cc1ccccc1NC(=O)CNc1ccccc1C(=O)NCc1ccco1,inactive
9,NC(=S)c1cc2ccc(O)cc2oc1=O,4.88 µM (active)
10,COC(=O)[C@@H]1C[C@@]2(O)[C@H](O)[C@H](O)[C@H](O)C[C@H]2N1Cc1cc(F)ccc1F,inactive
11,CN(C)S(=O)(=O)c1ccc(C(=O)OCC(=O)Nc2cccnc2Cl)cc1,19.4 µM (active)
12,c1ccc(COn2nnc3ccccc32)c(COn2nnc3ccccc32)c1,inactive
13,O=C(Cn1cnc2c(nnn2-c2ccc(F)cc2)c1=O)NCC1CCCO1 (stereo not given),8.7 µM (active)
14,Cc1ccc2[nH]c3c(=S)nc[nH]c3c2c1,6.9 µM (active)
15,O=[N+]([O-])c1cc2c(c(CSc3nnc4ccccn34)c1)OCOC2,13.8 µM (active)
16,C=CCSc1nc2c(c(=O)[nH]1)C(C(C)C)C(C#N)=C(N)O2 (stereo not given),inactive
17,Cc1ccc(-n2c(=S)[nH]c3sc4c(c3c2=O)CCC4)cc1,8.68 µM (active)
18,COc1ccccc1CNS(=O)(=O)c1cc(CN2C(=O)c3cccnc3C2=O)ccc1OC,17.4 µM (active)
19,CCc1nnc(NC(=O)CSc2nc(C)nc3c2c(=O)n(C)c(=O)n3C)s1,10.9 µM (active)
20,O=C(O)c1cccc(CSc2nnc(Cc3ccccc3)o2)c1,inactive
